# In PubChem BioAssay AID1508600 (Functional Genomics Laboratory (NCATS/FGL), 2020):
# Screen size: about 53,000 sequences; about 3,700 (7%) were called active.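 Rule for the calls: active = gene knockdowns whose robust z-score for IL-1 alpha signal is at least 2 or at most -2, so actives lie on both sides; inactive = the rest.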 The sample as a whole holds a higher share of actives than the screen did.
# Assay: Components of the Cytosolic LPS Sensing Pathway: Gene Identification via Genome-wide siRNA Screen;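 note: robust z of the log signal after scaling to non-targeting control siRNA wells of the plate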
# Settings: RAW264.7 macrophages, IL-1a HTRF, actives lie on both sides, screened at 100 nM (by protocol), cells primed 5 h with Pam3CSK4 first
# Procedure, shortened: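 Mouse macrophage line RAW264.7 is transfected with siRNA (100 nM final), grown 48h, primed with TLR ligand Pam3CSK4 5 h and given intracellular LipidA 24 h. IL-1a in supernatant is read by HTRF and viability by luminescence.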
row,Sequence,z-score
1,GGAAAUCAGUGAACAUCUUTT against Tshr,0.525 (inactive)
2,UGUCAACUGACUGUAGUAATT against Zmynd12,1.66 (inactive)
3,GCCAAUGCCCUUGUGCAAATT against Olfr344,0.301 (inactive)
4,CCAGAUGACAAUGAGUCAGTT against Ss18,-0.197 (inactive)
5,GGAAAAUGAAGGUUCAGAATT against Pkib,-0.185 (inactive)
6,GGUGAUCCUUAUGCUGUUATT against Ehmt2,0.305 (inactive)
7,GCAUUAUAAAAAGGUUCCGTT against Atp2b1,1.81 (inactive)
8,GGGCUUGAUUGUGAAAGAATT against Tlr12,-1.82 (inactive)
9,CCCACACAAUUCUCAUGGGTT against Olfr366,0.661 (inactive)
10,CCUUCAAUCUUUCUUUCUGTT against Olfr1465,-0.635 (inactive)
11,GCAGUAAAAUGACAUUUGGTT against Dennd6b,0.694 (inactive)
12,CGUUUCCUGCUCAAAUCCUTT against Abhd2,-1.17 (inactive)
13,GCGAGUGCUAACAUGAAAGTT against Sar1a,-0.0783 (inactive)
14,CCCAUAUGAGCUGAAAGCUTT against Il1b,-0.878 (inactive)
15,GGAGCGUACCAUGAUCGAUTT against Parvb,-2.17 (active)
16,GCCGUACUUCGUCAAGCUATT against Ung,0.395 (inactive)
17,GGAAGAAUCUGUUACUUUUTT against Rad1,-0.693 (inactive)
18,GUACAAGCUCAAGUGCUCGTT against Casz1,-0.463 (inactive)
19,GGACAUUGUCACAUCAUUCTT against Slc2a6,1.64 (inactive)
20,GGAACUGUCCGAUCUUAGATT against Prrg4,-1.88 (inactive)
21,GGAGAAAGUUUUGGAAAAATT against Slc24a5,-0.622 (inactive)
22,GGCUGUCUUCAUCUUAGAUTT against Copz2,-2.61 (active)
23,CCUAAGUUCCUGAAAAUAUTT against Epha5,-0.454 (inactive)

row,Sequence,z-score
1,GGCUGCUGUUAACAAGCUGTT against Wdr13,-2.41 (active)
2,GGAGGCUGAGUAUUGGCUUTT against Pi4k2b,-1.06 (inactive)
3,GGAAAUCAGAAUUCCAAAATT against Cntn6,1.56 (inactive)
4,GGCAAAGUGAGUAAGACAGTT against Habp2,0.0806 (inactive)
5,GGCAGACAAGUUGUUAAAATT against Nusap1,-0.913 (inactive)
6,GGCUUUGACCCGAAAAGAATT against Tut4,-0.0161 (inactive)
7,CCCAAGAGUGUUUGAGAACTT against Zbtb43,0.213 (inactive)
8,GGCUGGUAUCUUUCAGAGUTT against Cox6c,2.2 (active)
9,CCCUGGCCAAACAUAGUGGTT against Efcab12,0.278 (inactive)
10,GCCUACGUUACCUUGAUCCTT against Slc16a12,0.0774 (inactive)
11,GGUUCUGGUAUAAGUUAACTT against Gabrg3,0.292 (inactive)
12,GGGUUAUGGUAGAUUAUCUTT against Tor4a,-0.376 (inactive)
13,GGAGGCUAUCAGAAGCAUCTT against C130021I20Rik,0.762 (inactive)
14,CCUUGACCCAGAUUGAGAATT against Xkr6,0.363 (inactive)
15,GGUGUAAUUGGGAAAAUUCTT against Inpp5f,-1.17 (inactive)
16,GGCCGUACUAGAUUUUCUUTT against Olfr695,1.35 (inactive)
17,CCUACUAACAACAAGAGCATT against Pcdhga5,0.021 (inactive)
18,CUACCUACUCCAUGUGGUGTT against Gpihbp1,-0.55 (inactive)
19,GGUCAUCUUACAGUUUAAATT against Smap2,0.593 (inactive)
20,GGUGUUGGAAGAGAUGCUGTT against Ap3m2,0.405 (inactive)
21,GGAGGGACACAGAGAUUACTT against Auh,5.05 (active)
22,GGCAAGGACUCCAAGGACATT against Wdr45,-1.31 (inactive)
23,GCCUGAAUUCCACUACUCGTT against Def8,0.551 (inactive)

row,Sequence,z-score
1,GGUGGACAUGUGGAAUGAUTT against Ubxn11,0.463 (inactive)
2,GGCGAUCCACAGGAACUCUTT against Tiam1,-1.23 (inactive)
3,GCUUUUAAAGCAUGGGCAGTT against Alb,2.44 (active)
4,GGUAAAUCAAAUCACUGCCTT against Slamf1,0.316 (inactive)
5,GGGUGUAUUACCUCUCUCUTT against Pygl,2.12 (active)
6,GGUCUAUGAGAUGUUUUCUTT against Cyp2a4,2.78 (active)
7,GUCUAUCUUCAGCACAAACTT against Klrc3,2.12 (active)
8,GGGUUUUUUUUUUCCUUCCTT against Hsd17b1,-0.0306 (inactive)
9,GGAACAGGCAACAUGAUUGTT against Nlgn3,0.376 (inactive)
10,GGUCUCUUCAUGAUGGAUGTT against Akt1s1,0.731 (inactive)
11,GGCCACAUUGUCCUAUCAGTT against Cdh16,0.0595 (inactive)
12,GGGACAGAUACUAAACUCUTT against Wfdc2,3.49 (active)
13,GGGAUCAAUGGCUACCUGUTT against Slc7a10,-0.0112 (inactive)
14,GCGAAUGUGUGUAUUCUGGTT against BC055324,-0.791 (inactive)
15,GGUAGGACUAACAAUAAAATT against Gpr4,-0.0158 (inactive)
16,GGACAACACUGUCAAUCAUTT against Olfr922,-2.39 (active)
17,GUUCCUGUUCCACUACUGCTT against Sts,-2.32 (active)
18,GGUUGUUAAGCUGAAGCAATT against Prkacb,-0.219 (inactive)
19,GCCAAGGUGGAAUUUUUGGTT against Gpx8,0.139 (inactive)
20,CCGAAAAUGGUUAGGACAUTT against Kynu,1.44 (inactive)
21,GCGAACUCGGGAAACAACUTT against Rnf4,-0.0525 (inactive)
22,GCUUGUUGGUGGUCUCCUGTT against Spink7,-2.28 (active)
